Screening results from PubChem BioAssay.
Compounds with a hit are over-represented: about 19% of the library has one in this group of screens.
DT40 TDP1 no CPT – qHTS for Inhibitors of human tyrosyl-DNA phosphodiesterase 1 (TDP1): qHTS in cells in absence of CPT; DT40 Tdp1-/- hTDP1 cells, no CPT, ATP luminescence, 48 h; Potency, µM (titrated, usually from 46.2 µM), for the others: at the highest dose activity change, negative = growth inhibition, most hits filed as inhibitors; hit rate 15% among 420,000; AID 686978, 2013; note: potency is the fitted concentration of half-maximal effect; nearly all actives have a fitted effect of over 55% in size
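Chicken DT40 Tdp1-/- cells stably complemented with human TDP1 were seeded at 400 cells/well with DMSO in place of 20 nM camptothecin. After compound pinning, cells grew at least 48 hr at 37 °C; viability read by CellTiter-Glo luminescence.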
DT40 TDP1 CPT – DT40-hTDP1 cell growth loss with CPT; Potency, µM (titrated, usually from 46.2 µM), for inactives: at the top dose activity change, negative = growth inhibition, most hits filed as inhibitors; chicken DT40 Tdp1-/-;hTDP1 cells + 20 nM CPT, ATP luminescence, 48 h; hit rate 12% among 420,000; note: potency is the fitted concentration of half-maximal effect; nearly all actives have a fitted effect of over 55% in size
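Chicken DT40 Tdp1-/- cells complemented with human TDP1, 400 cells/well, exposed to compounds plus 20 nM camptothecin for at least 48 h at 37 C; viability read as ATP content by CellTiter-Glo luminescence.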
Giardia kill – kills Giardia lamblia | Giardia lamblia trophozoite viability | activity change, % at 7.66 µM, hits read low | hit rate 0.15% among 340,000; in the data active = activity change below about -80%; inconclusive = between about -30% and that limit;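 note: parasites exposed to compound for two days anaerobically before the ATP read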
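Giardia trophozoites, 100 cells per well, were exposed to compounds for 48 hrs at 37 deg C under anaerobic conditions; viability was then read as ATP content by bioluminescence after 15-30 min at room temperature.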
ELG1 repair inh – blocks ELG1-dependent DNA repair in HEK293T cells; HEK293T ELG1-luciferase reporter, luminescence, 16 h; DNA damage induced by 5-fluorouridine; Potency, µM (titrated, usually from 46.1 µM), inactives show at the highest dose activity change, negative = inhibition, most hits filed as inhibitors; hit rate 2.3% among 330,000; note: potency is the fitted concentration of half-maximal effect; nearly all actives have a fitted effect of over 55% in size
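Luminescence from the luciferase reporter, measured 30 min after ONE-Glo reagent at room temperature, was the read-out. Beforehand, 2,000 cells per well were exposed for 16 hr at 37 °C to 5-fluorouridine together with compound or vehicle.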
TDP1 inh – inhibitors of human tyrosyl-DNA phosphodiesterase TDP1 | Q9NUW8 | recombinant TDP1, AlphaScreen DNA substrate cleavage | Potency, µM (series often up to 130 µM), inactives show at the highest dose activity change, negative = inhibition, hits mostly inhibitors | hit rate 0.28% among 350,000 | AID 485290; note: potency is the fitted concentration of half-maximal effect; nearly all actives have a fitted effect of over 40% in size
Target sequence (Q9NUW8 whole entry, looked up): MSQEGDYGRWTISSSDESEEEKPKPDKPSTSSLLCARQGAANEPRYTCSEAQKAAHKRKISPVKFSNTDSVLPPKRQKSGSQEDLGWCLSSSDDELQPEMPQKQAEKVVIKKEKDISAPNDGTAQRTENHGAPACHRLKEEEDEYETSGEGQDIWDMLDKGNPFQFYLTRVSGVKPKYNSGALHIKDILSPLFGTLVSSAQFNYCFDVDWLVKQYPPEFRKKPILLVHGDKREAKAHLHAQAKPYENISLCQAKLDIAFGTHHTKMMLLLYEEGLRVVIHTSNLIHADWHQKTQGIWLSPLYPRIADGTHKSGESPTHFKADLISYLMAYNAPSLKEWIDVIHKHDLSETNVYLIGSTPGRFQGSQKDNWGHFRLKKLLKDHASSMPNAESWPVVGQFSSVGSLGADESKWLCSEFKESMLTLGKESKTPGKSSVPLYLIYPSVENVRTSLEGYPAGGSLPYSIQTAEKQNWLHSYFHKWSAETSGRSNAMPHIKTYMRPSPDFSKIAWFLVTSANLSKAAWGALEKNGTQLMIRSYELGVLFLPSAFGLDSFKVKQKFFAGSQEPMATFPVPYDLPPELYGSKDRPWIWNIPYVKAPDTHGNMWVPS
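Signal: AlphaScreen proximity between streptavidin donor and anti-FITC acceptor beads on intact substrate. Reaction: Tdp1 1 nM, substrate 15 nM final, 5 min RT after 15 min compound preincubation.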
IL-1B inflam inh – blocks inflammasome-driven IL-1 beta release | THP-1 LPS/ATP IL-1B secretion, AlphaLISA, 16 h; active compounds read low | activity change, % at 57.5 µM | hit rate 4.7% among 360,000; in the data active = activity change below about -50%; inconclusive = mostly about -30% to -49%
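THP-1 cells pretreated 1 hr with compounds (up to 57.5 uM final), then stimulated with LPS (250 ng/mL final) plus ATP (1.25 mM final); secreted IL-1B measured by AlphaLISA after 16 hr, decreased signal indicating inhibition.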
An asterisk follows results filed as active; i = inactive; ? = inconclusive; . = not tested or not shown; [ ] = another dose, or the depositor's remark. Unless noted, calls come from the whole dose curve; as a rule, active = well fitted curve in the direction sought with a large enough effect; inconclusive = small, poorly fitted or top-dose-only effect, or another doubt; inactive = no such curve, though single readings can be large; an effect the other way counts as inactive or inconclusive. % is set by controls: 0 for no effect and ±100 for the full control effect.

SMILES	DT40 TDP1 no CPT	DT40 TDP1 CPT	Giardia kill	ELG1 repair inh	TDP1 inh	IL-1B inflam inh
CCSc1nnc2c(n1)OC(c1ccc(OC)cc1OC)N(C(C)=O)c1ccccc1-2 (stereo not given)	?	-28%	.	.	.	.
CCOc1cccc2sc(NC(=O)CCS(=O)(=O)c3ccccc3)nc12	8.2µM*	8.2µM*	-7	?	1%	i
Cc1ccc(Cl)cc1NC(=O)Cn1c(=O)n(Cc2ccccc2)c(=O)c2oc3ccccc3c21	?	?	.	.	3%	.
O=C(NCc1cc(C(F)(F)F)ccc1Cl)c1cccc2c1C(=O)c1ccc(N3CCCCC3)cc1S2(=O)=O	?	?	-25	?	-1%	59
CCc1ccc(NC(=O)CC2C(=O)N(c3ccc(F)cc3)C(=O)N2Cc2ccc(F)cc2)cc1 (stereo not given)	?	13µM*	.	.	0%	.
O=C(NCc1ccccc1)c1nnc(CS(=O)(=O)c2ccccc2)o1	-11%	-16%	-2	-3%	.	5
CC(C)CCCN1C(N(C)C)=NC[C@@H]1C	-22%	0%	-27	-1%	-6%	-2
COc1ccccc1CNc1cc(-c2ccccc2OC)ncn1	2.9µM*	4.6µM*	.	.	.	.
O=C(CN1C(=O)NC2(CCCCCC2)C1=O)Nc1ccc(OC(F)(F)F)cc1	9.2µM*	15µM*	.	.	.	-22
Cc1cccnc1NC(=O)c1c(O)c2ccccc2n(C)c1=O	23µM*	?	-3	27%	3%	18
CCCCCCCCNCCS(=O)(=O)NCc1ccc(OC)cc1	?	?	-8	.	.	-50*
CCCn1c(SCc2ccon2)nc2ccccc2c1=O	?	-20%	9	15%	-1%	-2
Nc1ccc(N=Nc2ccccc2)cc1[N+](=O)[O-]	-30%	-18%	-12	.	.	-12
O=C(OCC(=O)c1c[nH]c2ccccc12)c1cc(Br)ccc1O	?	10%	0	?	8%	4
COc1cc2nc(N3CCN(C)CC3)nc(NC(C)C)c2cc1OC	18µM*	?	.	.	.	.
COc1ccc(-c2cc(C(=O)N3CCOCC3)c3ccccc3n2)cc1OC	-26%	-11%	2	-22%	2%	0
Cc1cc(Nc2ccccc2Cl)n2nnnc2n1	-7%	-4%	13	-1%	-2%	-2
COc1ccc2cc(C=O)n(C)c2c1	3%	-4%	-25	1%	0%	21
O=C(CCCCl)NC(=S)Nc1cc(C(F)(F)F)ccc1N1CCOCC1	15µM*	?	1	-7%	-5%	?
CC(=O)Nc1ccc(NC(=O)CCn2nnc3ccccc32)cc1	23µM*	?	1	?	6%	-10
CC(C)=CC(=O)N1CCC(N2CCC(C(=O)NCC3CCCO3)CC2)CC1 (stereo not given)	-6%	-3%	8	16%	4%	18
CC(C)NC(=O)COC(=O)CNC(=O)C1CCCCC1	-7%	-4%	-7	.	-1%	.
Cc1c(-c2cccc(NC(=O)c3ccc(F)c(F)c3)c2)nc2ncccn12	13µM*	?	.	.	0%	.
COc1cc(C(=O)OCC(=O)NCc2ccco2)cc(OC)c1OC	-18%	1%	17	-14%	-1%	-67*
CCCC(=O)N1CCC1(C)C(=O)Nc1ccc2nc(C)ccc2c1 (stereo not given)	-29%	-18%	.	.	.	-10
SMILES	DT40 TDP1 no CPT	DT40 TDP1 CPT	Giardia kill	ELG1 repair inh	TDP1 inh	IL-1B inflam inh
COc1ccc(NC(=O)CSc2nnc(NC(=O)Nc3ccccc3)s2)cc1OC	10%	7%	.	.	-3%	.
CCNC(=O)c1cc2c(c(-c3cccc(-c4cccnc4)c3)n1)[C@H](CCO)N(S(C)(=O)=O)C2	4.1µM*	4.6µM*	.	.	.	41
COCCN1C(=O)N[C@@H](CCc2ccccc2)[C@H](C(=O)OC)[C@H]1C	-14%	?	?	.	9%[21 µM]	-2
Cc1ccc(OCC(=O)Nc2ccc(O)c(-c3nc4cc(C)c(C)cc4o3)c2)cc1	1.6µM*	?	.	.	.	.
COc1ccc(C)cc1NC(=O)C1CCCN1S(=O)(=O)c1ccccc1F (stereo not given)	?	?	3	?	0%	31
CC(=O)N1CCN(C(=O)c2cc(-c3cccc4ccccc34)nc3ccccc23)CC1	16µM*	15µM*	5	?	6%	-6
O=C(NC1CCCCCC1)C1c2ccccc2C(=O)N1Cc1ccccc1Cl (stereo not given)	-18%	4%	.	.	2%	.
CCN(CC)C(=O)c1ccc(C(=O)c2c(C)cc(C)cc2C)cc1	21µM*	18µM*	-19	?	-2%	-9
O=C(Nc1ccc(NC(=O)C2CCCCC2)nc1)c1cccs1	12µM*	?	-2	?	0%	-23
COC(=O)c1sc2cccc(F)c2c1S(=O)(=O)Nc1ccc(N(C)C)cc1	-22%	-5%	.	.	5%	.
C#CCNC(=O)C[C@@H]1C[C@@]2(C(=O)OCC)CCC=C2N(Cc2ccco2)C1=O	-6%	1%	.	.	.	28
